Out of some 190,000 compounds screened, about 1,300 (0.68%) were called active. Rule as the data show it: active = inhibition above about 50%; inactive = the rest. What follows is part of a selection rich in actives, with near analogues and random picks from the rest.
What follows are molecules tested against Mannose-6-phosphate isomerase (Homo sapiens) (UniProt P34949) (assay: MPI inhibition at elevated mannose 6-phosphate – biochemical, fluorescence intensity, high mannose 6-phosphate, primary screen (AID 1220)). Details: recombinant PMI enzyme, coupled fluorescence intensity; at 20 µM; stronger effect = higher value.
Chain of Mannose-6-phosphate isomerase (Homo sapiens) (P34949 whole entry, looked up): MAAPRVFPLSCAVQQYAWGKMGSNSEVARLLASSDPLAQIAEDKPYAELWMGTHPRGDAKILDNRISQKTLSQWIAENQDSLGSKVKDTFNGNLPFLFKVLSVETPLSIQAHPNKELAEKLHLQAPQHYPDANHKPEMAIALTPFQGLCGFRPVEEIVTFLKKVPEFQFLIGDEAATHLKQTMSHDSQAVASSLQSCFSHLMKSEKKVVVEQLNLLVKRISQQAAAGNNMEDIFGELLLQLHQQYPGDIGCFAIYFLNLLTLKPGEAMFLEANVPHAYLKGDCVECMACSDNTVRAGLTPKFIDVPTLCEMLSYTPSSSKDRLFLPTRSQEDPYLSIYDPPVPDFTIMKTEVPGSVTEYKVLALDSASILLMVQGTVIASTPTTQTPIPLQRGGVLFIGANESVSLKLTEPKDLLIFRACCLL

SMILES | inhibition
CCN(Cc1ccccc1)C(=O)Cn1cc2c(n1)CCCC2 | 10.5% (inactive)
COc1cc(C(=O)O/N=C2/C=C(C)C(=O)C=C2C)cc(OC)c1OC | 53.5% (active)
CC(=O)c1ccc2cccc3c2c1N=CN3C | 55.2% (active)
COc1ccc2nc(N=Nc3c(O)ccc4ccccc34)sc2c1 | 24.5% (inactive)
COc1cc(C2C(C#N)=C(C)NC3=C2C(=O)CC(C)(C)C3)ccc1OCCO (stereo not given) | 5.4% (inactive)
CCn1c(-c2ccccc2Cl)nn(CC(=O)Nc2cc(Cl)ccc2Cl)c1=S | 4.7% (inactive)
CCN1/C(=C/c2ccc3ccccc3[n+]2CC)C=Cc2ccccc21 | 17.7% (inactive)
CC(C)c1ccc(OC(=O)NCCO)cc1 | 9.1% (inactive)
CN1C(=O)NC(NC(=O)c2ccncc2)(C(F)(F)F)C1=O (stereo not given) | 4.6% (inactive)
COc1ccccc1OCC(=O)Nc1ccccn1 | 1.4% (inactive)
Oc1ccc2ccccc2c1C=Nc1ccccc1-c1nc2ccccc2[nH]1 | 22.9% (inactive)
CN1C=CC2=C(C#N)C(N)C(C#N)(C#N)C(c3ccccc3)C2C1 (stereo not given) | 18.5% (inactive)
N#C/C(=C\c1cn(Cc2ccccc2)c2ccccc12)C(=O)NCc1ccco1 | 15.2% (inactive)
COc1cccc(C2CC(=O)N3CN(c4ccccc4F)CSC3=C2C#N)c1 (stereo not given) | -11.4% (inactive)
N#C/C(=C\c1ccc(-c2ccc(F)cc2)o1)C(=O)Nc1nc(-c2cccs2)cs1 | 30.8% (inactive)
COC(=O)c1ccccc1NC1OC(=O)c2ccccc21 (stereo not given) | 8.6% (inactive)
Cc1cccnc1NCc1ccc(O)c2ncccc12 | 63.6% (active)
O=C1c2ccccc2-c2onc3ccc(NCCCn4ccnc4)c1c23 | 14.4% (inactive)
O=C(COC(=O)Cc1ccccc1[N+](=O)[O-])NCc1ccccc1Cl | -4% (inactive)
Fc1ccc(/C=N/N2CCOCC2)c(F)c1 | 8.8% (inactive)

SMILES | inhibition
COC(=O)C1=C(C)NC(C)=C(C(=O)OC)C1c1ccc(-c2cc(Cl)ccc2Cl)o1 | -1.9% (inactive)
Cc1ccc(/C=N/Nc2nc(N3CCOCC3)nc(N3CCOCC3)n2)o1 | -10.9% (inactive)
CN1CCN(C(=O)C2=C[C@@H](c3ccc(C(F)(F)F)cc3)C[C@@H](OCCCCO)O2)CC1 | 1.4% (inactive)
COc1ccc([C@H](C)NC[C@H](O)c2ccc(O)c(NC=O)c2)cc1 | 10.4% (inactive)
Cc1nnc(SCC(=O)NC2CCCCC2)n(N)c1=O | -2.5% (inactive)
CCOC(=O)C1=C(CC)OC(N)=C(C#N)C1c1cccs1 (stereo not given) | 4.7% (inactive)
COCCn1c(C)cc(C(=O)COc2nc3ccccc3nc2C)c1C | 8.5% (inactive)
C=CCn1c(NS(=O)(=O)c2ccccc2)c(S(=O)(=O)c2ccc(C)cc2)c2nc3ccccc3nc21 | 52.4% (active)
CCNc1ccc(C(=O)OCC)cc1NC(=O)c1cccc(N(C)C)c1 | 6.9% (inactive)
COCc1cc(C)nc2sc(C(=O)NCCO)c(-n3cccc3)c12 | -8.1% (inactive)
CN(CC(=O)N1CCCc2c1c(=O)oc1ccc(O)cc21)Cc1ccccc1 | 3.3% (inactive)
C=CCn1c(NC(=O)c2ccc(Br)o2)c(S(=O)(=O)c2ccccc2)c2nc3ccccc3nc21 | 50.8% (active)
Cc1ccc(N=Cc2c(O)[nH]c3ccccc23)c([N+](=O)[O-])c1 | -4.1% (inactive)
CC(C)(C)CNc1cc(N2CCOCC2)ccc1[N+](=O)[O-] | 16.1% (inactive)
COc1ccc(Cn2c(N)c(C#N)c3nc4ccccc4nc32)cc1 | 15.1% (inactive)
O=C(NNC(=S)Nc1ccccc1)c1ccc2ncccc2c1 | -9.6% (inactive)
CCOc1cc(NC(=S)NC)c(OCC)cc1NC(=O)c1ccc(OC)cc1 | 49.8% (inactive)
CC1=CC(=O)C=C(C)C1=NOc1ccc([N+](=O)[O-])cc1 | 53.2% (active)
Cc1cc(C)n(-c2cc(C(=O)O)cc(C(=O)O)c2)n1 | -12.4% (inactive)
COc1ccc(N2CCN(C(=O)c3ccc(SC)cc3OC)CC2)cc1 | 21.7% (inactive)

SMILES | inhibition
Cc1ccc(-c2ccc(/C=N/N3C(=O)C4C5C=CC(C6CC56)C4C3=O)o2)c([N+](=O)[O-])c1 (stereo not given) | 50.8% (active)
CCN=c1sc(C(=O)OC)cc(=O)n1CC | 3.7% (inactive)
CC(C)(Cl)C1Cc2cc3ccc(=O)oc3cc2O1 (stereo not given) | -9.9% (inactive)
Oc1c(Cl)cc(Cl)cc1/C=N/Nc1ncc(Br)cn1 | -22.9% (inactive)
Fc1ccc(C2=Nc3cccc4cccc(c34)N2)cc1 | 45.2% (inactive)
Cc1cc(=O)n2nc(N3CCC(C(=O)NC4CCCc5ccccc54)CC3)sc2n1 (stereo not given) | -0.3% (inactive)
COc1ccc(C(=O)NCc2ccc(Cl)c(Cl)c2)cc1OC | -0.1% (inactive)
Oc1c(C=Nc2cccc3cccnc23)sc2ccccc12 | -3.1% (inactive)
COc1ccc(C(NC(C)=O)c2cc(Cl)c3cccnc3c2O)cc1OC (stereo not given) | 55.7% (active)
C#Cc1ccc([C@@H]2C=C(C(=O)NCc3ccccc3)O[C@H](OCc3ccc(CO)cc3)C2)cc1 | 50.8% (active)
COc1ccc(/C(O)=C2/C(=O)C(=O)N(CC3CCCO3)C2c2ccc(O)c(OC)c2)cc1 (stereo not given) | 5.8% (inactive)
Cc1cc(C)nc(NS(=O)(=O)c2ccc(NC(=O)C3COc4ccccc4O3)cc2)n1 (stereo not given) | 54.1% (active)
CC(C)(C)c1csc(NC(=O)Nc2ccccc2)n1 | 7.8% (inactive)
CCCS(=O)(=O)c1cn2cccc(N)c2c1S(=O)(=O)CCC | 4% (inactive)
Cc1ccc(OCC(=O)N/N=C\c2cn(Cc3ccccc3)c3ccccc23)cc1C | 2.4% (inactive)
Cc1nc2ccc(NC(=S)N3CCC(C)CC3)cc2nc1C | 55.4% (active)
CSc1nc(Cl)cc(Nc2ccccc2N)n1 | -3% (inactive)
COc1cc(CN2CCN(Cc3ccc(SC)cc3)CC2)cc(OC)c1O | 62.1% (active)
CCCn1nnc(NC(=O)c2ccc(OCC)c(Cl)c2)n1 | 2% (inactive)
CCC(C)C(=O)Nc1ncc2c(n1)CC(c1cccs1)CC2=O (stereo not given) | -1.8% (inactive)
